Screen size: about 350,000 compounds; about 31,000 (8.9%) were called active. Another 15% or so got no clear call; they are omitted. Only a selection was taken, and actives are over-represented in it overall. A number with no mark means an inactive call. The call rests on the fitted dose curve; in most records, active means well fitted inhibition curve with a large enough effect; inconclusive means small, poorly fitted or top-dose-only effect; inactive means no such curve, though single readings can be large or run the other way.
biological target: Histone-lysine N-methyltransferase EHMT2 (Homo sapiens) (UniProt Q96KQ7); assay: qHTS Assay for Inhibitors of Histone Lysine Methyltransferase G9a; conditions: G9a H3K9 monomethylation, AlphaScreen, 2 h; series mostly up to 59 µM; activity, negative = inhibition: at the top concentration; further: nearly all actives have a fitted effect of over 75% in size
Sequence (Q96KQ7 913-1193 limits assumed): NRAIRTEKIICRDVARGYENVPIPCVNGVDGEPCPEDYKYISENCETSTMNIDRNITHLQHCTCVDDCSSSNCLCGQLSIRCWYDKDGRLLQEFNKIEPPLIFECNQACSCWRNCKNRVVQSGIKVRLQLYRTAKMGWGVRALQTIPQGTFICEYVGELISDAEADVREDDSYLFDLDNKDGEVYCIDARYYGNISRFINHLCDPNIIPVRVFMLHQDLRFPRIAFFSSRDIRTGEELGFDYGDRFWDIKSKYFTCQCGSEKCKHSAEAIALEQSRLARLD
Text: Methylated lysines, on the N-terminal tails of histone proteins serve as epigenetic markers to recruit factors that can then modify local chromatin structure to lead to functional consequences. G9a and other members of the SUV39 family of the SET domain-containing superfamily of histone lysine methyltransferases (HMT) have been identified to specifically methylate Lys9 of histone H3 (H3K9). G9a catalyzes the mono- and di-methylation of H3K9 in mammalian euchromatic regions, where the resulting H3K9me2 is indicative of transcriptional repression. […] The inhibition of G9a will result in transcriptional activation and work synergistically with DNA methyltransferase and histone deacetylase inhibitors, to kill cancer cells. This qHTS assay for identification of G9a inhibitors is a chemiluminescence based AlphaScreen (PerkinElmer). Methylation of biotinylated-histone peptide is measured through specific antibody-based detection, in conjunction with streptavidin-coated donor and anti-IgG antibody-coated acceptor beads. The method is particularly well suited for detection of inhibitors acting by the desired histone peptide competitive mechanism and is applicable to testing other HMTs. Although AlphaScreen has significant advantages with its utility in a variety of epigenetic target assays, the primary screening data provided in this deposition should be used with caution due to the prevalence of screening artifacts. An AlphaScreen counterscreen is highly recommended to be run against any putative actives to eliminate non specific artifacts. Alternatively, one can use other AlphaScreen assays in PubChem to filter out promiscuous hits. Quinn et al. A chemiluminescence-based method for identification of histone lysine methyltransferase inhibitors. Mol Biosyst 6(5): 782-8. 2010. PMID: 20567762 [2] Baell,Holloway. New substructure filters for removal of pan assay interference compounds (PAINS) from screening libraries and for their exclusion in bioassays. J Med Chem. 53(7):2719-40. 2010. PMID: 20131845 NIH Molecular Libraries Probe Production Network [MLPCN] NIH Chemical Genomics Center [NCGC] Structural Genomics Consortium (SGC) NIH Grant: 5U54 MH084681-02
To each well of a 1,536w plate, 2ul of HMT enzyme (final 20nM) were added, using a nanoliter dispenser. The G9a- and GLP-inhibitor BIX-01294 (CID: 25150857) are used as an intraplate control, with a 16-point titration in duplicate. A Kalypsys pin-tool transferred 23nl of library compound solution in DMSO to each well. Following a 15 min incubation of enzyme with compounds at room temperature, 1ul mixture of b-H3K9 peptide substrate (final 500nM) and SAM cofactor (final 20uM) were added. Reactions were allowed to proceed at room temperature for 2 hours. Methylated b-H3K9 peptide product was detected with 0.5 ug/mL rabbit polyclonal anti-monomethyl histone H3K9 antibody (Abcam Inc., Cambridge, MA) and 20 ug/mL each streptavidin-coated donor and anti-rabbit IgG acceptor AlphaScreen beads. Antibody and beads were added in a 1ul dispense, for a final volume of 4ul, and plates were incubated, protected from the light, for 10 min at room temperature. Microplates were then read on an EnVision multilabel plate reader using the 1,536 plate HTS AlphaScreen aperture (excitation time 80 ms, measurement time 240 ms).
On the % scale 0 is the no-effect control and ±100 the full control effect; potency means the concentration at half of the fitted maximal effect.

Structure (SMILES)	activity, negative = inhibition	Potency
Cc1n[nH]c(=O)c2c(NC(=O)CSc3ccccc3F)oc(C)c12	–	31.6 µM (active)
CCCc1[nH]nc2c1C(c1c(C)nn(-c3ccccc3)c1Cl)C(C#N)=C(N)O2 (configuration not stated)	-26.6% [at 12.7 µM]	–
Cc1nc(N)nc(SCc2ccc([N+](=O)[O-])cc2)c1N	-1.52% [at 12.7 µM] (inactive)	–
NS(=O)(=O)c1cccc(NC(=O)COC(=O)/C=C/c2ccco2)c1	–	25.1 µM (active)
COc1cc(C2NC(=O)NC(c3ccccc3)=C2C(C)=O)c(Br)cc1OCC(N)=O (configuration not stated)	13.9% (inactive)	–
COc1ccc(NC(=O)c2sccc2SCC#N)cc1	–	7.94 µM (active)
Cc1cc(=O)[nH]c(SCC(=O)N2c3ccccc3CC2C)n1 (configuration not stated)	-1.7% [at 12.7 µM]	–
Cc1cn([C@H]2CC(F)[C@@H](CO)O2)c(=O)[nH]c1=O (some centres not stated)	8.73% [at 12.7 µM]	–
Cc1ccc(S(=O)(=O)c2cn(Cc3ccccc3)c3cc(N4CCCC4)c(F)cc3c2=O)c(C)c1	-8.52% (inactive)	–
COc1cc(C(=O)NNC(=O)CN2C(=O)NC3(CCCC3)C2=O)cc(OC)c1OC	-2.65% (inactive)	–
CCN(CC)c1ccc(C(=O)NNC(=O)CCc2nc3ccccc3c(=O)[nH]2)cc1	34.4% [at 102 µM] (inactive)	–
O=C(CSc1nc(-c2ccco2)cc(C(F)(F)F)n1)N1CCc2ccccc2C1	–	12.6 µM (active)
CCCCn1cc(S(=O)(=O)c2ccc(OCC)cc2)c(=O)c2cc(OC)c(OC)cc21	-30.4% (inactive)	–
COc1cccc(-n2c(N)cc(=O)nc2SCC(=O)Nc2cc(C)on2)c1	40% [at 102 µM]	–
COc1ccc2cc(C3=CC(=O)C[C@H](c4ccc5c(c4)OCO5)C3)ccc2c1	7.57% [at 0.501 µM] (inactive)	–
O=C(Nc1ccccc1)Nc1nc2ccccc2s1	-5.29% [at 102 µM] (inactive)	–
O=C(Nc1cccc(Cl)c1)OCc1ccccn1	-10.1% [at 102 µM] (inactive)	–
COc1ccc(-c2[nH]ncc2CN(Cc2nccn2C)C(C)C)cc1F	-38.6% [at 102 µM]	–
Cc1cc(NC(=O)COC(=O)COc2ccc(Cl)cc2C)c([N+](=O)[O-])cc1C	–	8.91 µM (active)
O=C(NCCc1c[nH]c2ccccc12)c1cc2ccccc2oc1=O	-44.1% [at 102 µM]	–
Cc1ccc2c(c1)N(C(=O)Nc1ccc(Br)cc1F)CCO2	-22.5% (inactive)	–
COc1ccc(C(CNC(=O)c2ccc(NS(=O)(=O)c3ccc(F)c(C)c3)cc2)N(C)C)cc1 (configuration not stated)	-42.1% [at 102 µM] (inactive)	–
CC1CCN(C(=O)C2CCN(S(=O)(=O)N3CCC4(CC3)OCCO4)CC2)CC1	-9.21% [at 102 µM]	–
O=C(c1ccc(-n2cnnn2)cc1)N1CCN(C(c2ccccc2)c2ccccc2)CC1	–	inactive

Structure (SMILES)	activity, negative = inhibition	Potency
COc1ccc(C(=O)Nc2nonc2-c2ccc(OC)c(OC)c2)cc1Cl	1.07% (inactive)	–
O=C(c1cccs1)c1cn(CCOc2ccc(Cl)cc2)c2ccccc12	-2.07% (inactive)	–
COc1c(Cl)cc(Cl)cc1C(=O)Nc1cccc2cccnc12	56.1% (inactive)	–
COC(=O)C1=C(NC(=O)C(C)(C)C)CCS1	–	1.41 µM (active)
O=C(Nc1nnc(-c2ccccc2F)s1)c1ccccc1F	-8.05% [at 102 µM] (inactive)	–
CC(O)CN(Cc1ccc(Cl)cc1)CC(C)O (configuration not stated)	–	14.1 µM (active)
CCOCCn1[nH]c2ccccc2c1=O	-9.31% [at 2.33 µM] (inactive)	–
OCC(CO)NC1C[C@](O)(CO)[C@@H](O)[C@H](O)[C@H]1O (some centres not stated)	19.5% (inactive)	–
O=C(Nc1c2c(nn1-c1ccc(F)cc1)CS(=O)C2)C12CC3CC(CC(C3)C1)C2 (configuration not stated)	-7.51% [at 102 µM] (inactive)	–
CCC(Cc1ccccc1)NC(=O)C1CCCCC1 (configuration not stated)	10.6% [at 102 µM] (inactive)	–
Cc1cccc(C)c1NC(=O)N1CC(C)OC(C)C1 (configuration not stated)	16.9% [at 102 µM] (inactive)	–
C[C@@H]1NC(=O)[C@@]2(C)[C@@H](c3ccccc3)[C@H]3COc4ccccc4[C@@H]3N2C1=O	-3.98% [at 0.501 µM] (inactive)	–
Cc1cccc(NC(=O)c2sc(-c3ccccc3)nc2-c2ccc([N+](=O)[O-])cc2)c1	-11.3% (inactive)	–
CCOc1ccc(CCNC(=O)COC(=O)c2c(OC)cccc2OC)cc1OCC	-6.24% [at 2.33 µM]	–
O=C(Oc1ccccc1C(=S)N1CCCCC1)c1cc([N+](=O)[O-])cc([N+](=O)[O-])c1	–	3.55 µM (active)
c1ccc(-n2nnnc2-c2cccnc2)cc1	-12.2% [at 102 µM] (inactive)	–
CCOC(=O)c1ccc(CN(Cc2ccccc2)S(=O)(=O)c2ccc(Cl)cc2)cc1	21.8% (inactive)	–
Cc1cc(NC(=O)CC(C)C)cc(-c2nc3ncccc3o2)c1O	2.52% (inactive)	–
Cc1ccc(S(=O)(=O)N(C)C)cc1NC(=O)COC(=O)/C=C/c1cccs1	–	28.2 µM (active)
O=S(=O)(c1ccc(C2CCCCC2)cc1)N1CCN(c2ccc(Cl)c(Cl)c2)CC1	7.66% (inactive)	–
Cc1ccccc1C(OCCN(C)C)C1CCCCC1 (configuration not stated)	–	3.16 µM (active)
CCCCN(CC)CCCNC(=O)c1nn(C)c2c1CS(=O)(=O)c1ccccc1-2	-9.82% (inactive)	–
O=C(CCCN1CCc2[nH]c3ccc(F)cc3c2C1)c1ccc(F)cc1	–	50.1 µM (active)
